Values joined by “and” are separate entries in the source; they are usually repeats but may differ in a detail not shown here. Equal entries are not always repeated. About 2,000 (36%) of roughly 5,500 compounds were called active. Not shown: some 18% with an inconclusive outcome. Cut-off read from the data, not from the text of the source: active = normalized growth mostly below about 0.91 (no sharp cut-off); inconclusive = no clear call, values can overlap the other calls; inactive = mostly above about 0.92. Some of the results follow.
Assay: chemical genetic growth profiling, strain panel (AID 1159580);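 note: tested at 20 µM; growth read once vehicle control cultures reached saturation at 30 °C; 1 = growth at the plate median or of vehicle wells; lower values mean less growth of the strain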
Details: S. cerevisiae deletion strains, growth OD
[1] = locus YDR150W, strain NUM1, active compounds read low
[2] = locus YMR307W, strain GAS1, active compounds read low
[3] = locus YPL055C, strain LGE1, active compounds read low
[4] = locus YPL241C, strain CIN2, active compounds read low

Measured: normalized growth

C[C@]12Cc3cn4c(nc3C=C1CCC1C2CC[C@@]2(C)[C@H]1CC[C@@]2(O)C#N)nc1ccccc14 (some centres undefined)
inactive: locus YCL061C, strain MRC1 (second series), active compounds read low 0.99 | [1] 1 | locus YDR363W, strain ESC2, active compounds read low 0.975 | locus YGR229C, strain SMI1, active compounds read low 0.937 | locus YJR075W, strain HOC1, active compounds read low 0.963 | [2] 0.936 | locus YNL197C, strain WHI3, active compounds read low 0.911 | locus YNL322C, strain KRE1, active compounds read low 0.938 | [3] 0.966 | [4] 0.996
active: locus YAL040C, strain CLN3, active compounds read low 0.88 | locus YER002W, strain NOP16, active compounds read low 0.264 | locus YNL153C, strain GIM3, active compounds read low 0.63 | locus YNL175C, strain NOP13, active compounds read low 0.229 | locus YNL224C, strain SQS1, active compounds read low 0.799 | locus YOR083W, strain WHI5 (second series), active compounds read low 0.852

CC(=O)OCC(=O)[C@@]1(O)CCC2C3CCC4=CC(=O)CC[C@]4(C)C3[C@@H](O)C[C@@]21C (some centres undefined)
inactive: locus YAL013W, strain DEP1, active compounds read low 1.01 | locus YAL021C, strain ccr4, active compounds read low 1.03 | locus YAL026C, strain drs2, active compounds read low 1.02 | locus YAL030W, strain snc1, active compounds read low 1.04 | locus YBL061C, strain skt5, active compounds read low 1.03 | locus YBR009C, strain hhf1, active compounds read low 0.99 | locus YBR021W, strain FUR4, active compounds read low 0.999 | locus YBR023C, strain chs3, active compounds read low 1.02 | locus YBR171W, strain sec66, active compounds read low 1.04 | locus YBR229C, strain ROT2, active compounds read low 1 | locus YBR231C, strain swc5, active compounds read low 0.999 | locus YBR279W, strain paf1, active compounds read low 1.01 | locus YCL011C, strain gbp2, active compounds read low 1.01 | locus YCL016C, strain dcc1, active compounds read low 1.04 | locus YCL029C, strain bik1, active compounds read low 1 | locus YCL069W, strain vba3, active compounds read low 1 | locus YCR088W, strain abp1, active compounds read low 1.02 | locus YDL005C, strain med2, active compounds read low 1.01 | locus YDL035C, strain GPR1, active compounds read low 1.01 | locus YDL040C, strain nat1, active compounds read low 1.01 | locus YDL074C, strain BRE1, active compounds read low 1.01 | locus YDL101C, strain DUN1, active compounds read low 1.01 | locus YDL134C, strain PPH21, active compounds read low 1.01 | locus YDL185W, strain tfp1, active compounds read low 1.01 | locus YDL192W, strain arf1, active compounds read low 1 | locus YDR001C, strain nth1, active compounds read low 1.01 | locus YDR069C, strain doa4, active compounds read low 1.04 | locus YDR101C, strain arx1, active compounds read low 0.994 | locus YDR137W, strain rgp1, active compounds read low 1.05 | [1] 1.01 | locus YDR159W, strain sac3, active compounds read low 0.997 | locus YDR162C, strain NBP2, active compounds read low 1.01 | locus YDR195W, strain ref2 1.02 | locus YDR297W, strain sur2, active compounds read low 0.997 | locus YDR318W, strain mcm21, active compounds read low 0.998 | locus YDR334W, strain swr1, active compounds read low 1.01 | locus YDR335W, strain msn5, active compounds read low 1.02 | locus YDR388W, active compounds read low 1 | locus YDR392W, strain spt3, active compounds read low 1.04 | locus YDR502C, strain sam2, active compounds read low 0.996 | locus YEL003W, strain gim4, active compounds read low 1.01 | locus YEL037C, strain rad23, active compounds read low 1.02 | locus YEL061C, strain CIN8 (second series), active compounds read low 1.01 | locus YEL061C, strain CIN8, active compounds read low 1.01 | locus YER015W, strain faa2, active compounds read low 1.01 | locus YER016W, strain bim1, active compounds read low 1.05 | locus YER110C, active compounds read low 0.998 | locus YER111C, strain swi4, active compounds read low 1.01 | locus YER155C, strain BEM2 (second series), active compounds read low 1.02 | locus YER155C, strain BEM2, active compounds read low 1.01 | locus YER167W, strain BCK2, active compounds read low 1.01 | locus YFR010W, strain ubp6, active compounds read low 0.984 | locus YGL078C, strain dbp3, active compounds read low 0.99 | locus YGL086W, strain mad1, active compounds read low 1.01 | locus YGL167C, strain pmr1, active compounds read low 1.02 | locus YGL173C, strain kem1, active compounds read low 1.02 | locus YGL227W, strain vid30, active compounds read low 1.01 | locus YGL240W, strain doc1, active compounds read low 1 | locus YGL248W, strain PDE1, active compounds read low 1 | locus YGL253W, strain hxk2, active compounds read low 1.02 | locus YGR135W, strain pre9, active compounds read low 0.986 | locus YGR252W, strain gcn5, active compounds read low 0.947 | locus YHR013C, strain ard1, active compounds read low 1.04 | locus YHR027C, strain rpn1, active compounds read low 1.03 | locus YHR030C, strain SLT2, active compounds read low 1.01 and 0.978 | locus YHR079C, strain IRE1 (second series), active compounds read low 1 | locus YHR079C, strain IRE1, active compounds read low 0.976 | locus YHR094C, strain hxt1, active compounds read low 0.995 | locus YHR129C, strain ARP1, active compounds read low 1.01 | locus YHR142W, strain chs7, active compounds read low 1.03 | locus YHR200W, strain rpn10, active compounds read low 1 | locus YIL066C, strain RNR3, active compounds read low 1.01 | locus YIL073C, strain SPO22, active compounds read low 1.04 | locus YIL125W, strain kgd1, active compounds read low 0.996 | locus YIR030C, strain dcg1, active compounds read low 1 | locus YJL092W, strain hpr5, active compounds read low 1.02 | locus YJL095W, strain BCK1 (second series), active compounds read low 1.03 | locus YJL095W, strain BCK1, active compounds read low 1.01 and 0.971 | locus YJL115W, strain asf1, active compounds read low 1.01 | locus YJL129C, strain trk1, active compounds read low 1.04 | locus YJL134W, strain LCB3, active compounds read low 1.01 | locus YJL154C, strain vps35, active compounds read low 1.01 | locus YJL164C, strain tpk1, active compounds read low 1.01 | locus YJL166W, strain qcr8, active compounds read low 1.01 | locus YJL168C, strain set2, active compounds read low 0.993 | locus YJL187C, strain SWE1 (second series), active compounds read low 1 | locus YJL187C, strain SWE1, active compounds read low 1.01 | locus YJR043C, strain POL32, active compounds read low 1.02 | locus YJR066W, strain TOR1, active compounds read low 0.931 | locus YKL009W, strain mrt4, active compounds read low 1.01 | locus YKL068W, active compounds read low 0.997 | locus YKL085W, strain MDH1 (second series), active compounds read low 1 | locus YKL085W, strain MDH1, active compounds read low 1 | locus YKL160W, strain elf1, active compounds read low 1.04 | locus YKR001C, strain vps1, active compounds read low 0.997 | locus YKR026C, strain gcn3, active compounds read low 1 | locus YKR091W, strain srl3, active compounds read low 1.01 | locus YLL001W, strain dnm1, active compounds read low 1.01 | locus YLL026W, active compounds read low 1.01 | locus YLL041C, strain sdh2, active compounds read low 1.03 | locus YLR027C, strain aat2, active compounds read low 1.02 | locus YLR039C, strain RIC1, active compounds read low 1.02 | locus YLR058C, strain SHM2, active compounds read low 0.996 | locus YLR102C, strain apc9, active compounds read low 0.995 | locus YLR113W, strain HOG1, active compounds read low 0.992 | locus YLR221C, strain rsa3, active compounds read low 0.985 | locus YLR258W, strain gsy2, active compounds read low 1.03 | locus YLR262C, strain YPT6 (second series), active compounds read low 1 | locus YLR262C, strain YPT6, active compounds read low 1.04 | locus YLR268W, strain sec22, active compounds read low 0.998 | locus YLR320W, strain mms22, active compounds read low 1 | locus YLR330W, strain CHS5, active compounds read low 1.01 | locus YLR342W, strain FKS1 (second series), active compounds read low 0.998 | locus YLR342W, strain FKS1, active compounds read low 1.02 | locus YLR357W, strain rsc2, active compounds read low 1.03 | locus YLR370C, strain arc18, active compounds read low 1.02 | locus YLR371W, strain rom2, active compounds read low 0.994 | locus YLR384C, strain iki3, active compounds read low 1.02 | locus YLR418C, strain cdc73, active compounds read low 0.994 | locus YML016C, strain PPZ1, active compounds read low 1 | locus YML032C, strain rad52, active compounds read low 1 | locus YML120C, strain ndi1, active compounds read low 1 | locus YML124C, strain tub3, active compounds read low 0.998 | locus YMR058W, strain fet3, active compounds read low 1.03 | locus YMR078C, strain ctf18, active compounds read low 1 | locus YMR125W, strain sto1, active compounds read low 1.03 | locus YMR129W, active compounds read low 1.02 | locus YMR205C, strain PFK2, active compounds read low 1.03 | locus YMR223W, strain ubp8, active compounds read low 0.98 | locus YMR231W, strain pep5, active compounds read low 1.02 | [2] 0.984 | locus YNL067W, strain RPL9B, active compounds read low 1.01 | locus YNL071W, strain lat1, active compounds read low 1 | locus YNL183C, strain NPR1, active compounds read low 0.954 | locus YNL209W, strain ssb2, active compounds read low 1.02 | locus YNL233W, strain BNI4, active compounds read low 1 | locus YNL248C, strain rpa49, active compounds read low 1.03 | locus YNL250W, strain rad50, active compounds read low 0.982 | locus YNL271C, strain bni1, active compounds read low 0.993 | locus YNL298W, strain CLA4, active compounds read low 0.995 | locus YNL307C, strain MCK1, active compounds read low 1 | locus YNL322C, strain KRE1 (second series), active compounds read low 1.04 | locus YNR049C, strain mso1, active compounds read low 1.02 | locus YNR052C, strain pop2, active compounds read low 0.996 | locus YOL012C, strain htz1 0.732 | locus YOL147C, strain pex11, active compounds read low 0.992 | locus YOR001W, strain rrp6, active compounds read low 0.986 | locus YOR061W, strain CKA2, active compounds read low 1.01 | locus YOR069W, strain VPS5, active compounds read low 1.01 | locus YOR070C, strain gyp1, active compounds read low 1.03 | locus YOR080W, strain dia2, active compounds read low 1.02 | locus YOR083W, strain WHI5, active compounds read low 1.05 | locus YOR106W, strain vam3, active compounds read low 1.05 | locus YOR136W, strain idh2, active compounds read low 0.994 | locus YOR144C, strain elg1, active compounds read low 0.997 | locus YOR184W, strain ser1, active compounds read low 1 | locus YOR231W, strain MKK1, active compounds read low 0.992 | locus YOR265W, strain rbl2, active compounds read low 1 | locus YOR270C, strain vph1, active compounds read low 1.03 | locus YOR290C, strain snf2, active compounds read low 1.06 | locus YOR316C, strain cot1, active compounds read low 0.995 | locus YPL051W, strain arl3, active compounds read low 1 | [3] 1 | locus YPL078C, strain atp4, active compounds read low 1.04 | locus YPL106C, strain sse1, active compounds read low 1.04 | locus YPL240C, strain hsp82, active compounds read low 1.01 | [4] 1.01 | locus YPL256C, strain CLN2, active compounds read low 0.968 | locus YPR119W, strain clb2, active compounds read low 0.999 | locus YPR141C, strain kar3, active compounds read low 1.01 | locus YPR163C, strain tif3, active compounds read low 1 | locus YPR167C, strain met16, active compounds read low 1 | strain wtn01, active compounds read low 0.997

— PubChem BioAssay AID1159580 (chemical genetic matrix, 2015)
